Compound activity as filed in PubChem BioAssay.
DAX1 inh-1 – DAX1 (NR0B1) inhibitors, primary screen, cell-based, HEK293, Gal4-DAX1, luciferase luminescence; HEK293 Gal4-DAX1 luciferase reporter; 340,000 compounds, 0.99% hits; Nuclear receptor subfamily 0 group B member 1 (Homo sapiens), P51843; inhibition, % at 6.75 µM; AID 504766, 2011;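 active means inhibition above the mean over all tested compounds plus 3 SD, cut at about 4.2% in these data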;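 further: 0% = DAX1-transfected cells with DMSO and 100% = empty-vector control cells with DMSO; inhibition shows as a rise in luminescence from relieved DAX1 repression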
Target sequence (P51843 207-470 limits assumed): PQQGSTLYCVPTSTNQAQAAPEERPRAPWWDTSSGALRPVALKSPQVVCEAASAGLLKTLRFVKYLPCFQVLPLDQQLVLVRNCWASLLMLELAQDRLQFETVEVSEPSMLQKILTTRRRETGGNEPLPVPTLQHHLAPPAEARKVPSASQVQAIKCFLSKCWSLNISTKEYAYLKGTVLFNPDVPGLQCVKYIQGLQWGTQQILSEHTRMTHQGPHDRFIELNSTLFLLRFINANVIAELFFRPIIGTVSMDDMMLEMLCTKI
hcDAF-12 act – H. contortus DAF-12 nuclear receptor activators, primary screen, cell-based, luminescence, HEK293, lit1-tk-luc reporter. HEK293 hcDAF-12 lit1-tk-luc reporter; 0% DMSO, 100% Δ7-dafachronic acid. activation, % at 6.8 µM. AID 652067, 2013. 370,000 compounds, 1.4% hits;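 active means activation above the mean of all tested compounds plus 3 SD, cut at about 5.5% in these data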;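 further: 100% = response to 3 µM Δ7-dafachronic acid high control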
hgDAF-12 ag – H. glycines DAF-12 receptor agonists, primary screen, cell-based, luminescence, HEK293, GAL4 fusion, UAS-luciferase; 370,000 compounds, 1.8% hits; AID 687014, 2013; Nuclear hormone receptor DAF-12 (Heterodera glycines), GAL4 fusion; activation, % at 6.8 µM; HEK293 GAL4-hgDAF12 UAS-luciferase reporter, agonist luminescence; normalized to butyrate control;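 active means activation above a cutoff set at the mean of all screened compounds plus 3 SD, cut at about 10% in these data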;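 further: 0% = DMSO wells and 100% = sodium butyrate wells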
ssDAF12 agonist – S. stercoralis DAF-12 nuclear receptor activators, primary screen, cell-based, luminescence, HEK293, GRIP1 co-expression, lit1-tk-luc. Nuclear hormone receptor DAF-12 (Strongyloides stercoralis). HEK293 ssDAF-12/GRIP1 lit1-tk-luc reporter; % of 3 µM dafachronic acid response. activation, % at 6.8 µM. 370,000 compounds, 1% hits. AID 652126, 2013;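 active means activation above the mean over all tested compounds plus 3 SD, cut at about 0.9% in these data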;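 further: 0% = DMSO-only wells and 100% = 3 µM delta7-dafachronic acid wells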
DAX1 inh-2 – DAX1 (NR0B1) inhibitors on StAR promoter, primary screen, cell-based, luminescence, SF-1 (NR5A1), full-length DAX-1 | 370,000 compounds, 1.1% hits | HEK293T StAR-luciferase reporter, SF-1/DAX-1 repression relief | inhibition, % at 6.8 µM;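 active means inhibition above the mean over all tested compounds plus 3 SD, cut at about 3.6% in these data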;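 further: 0% = DAX-1 cells with DMSO and 100% = cells lacking DAX-1 with DMSO; higher inhibition means more luminescence from relief of DAX-1 repression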
LXRb hcDAF ctr – LXR agonists, Gal4 luciferase reporter, confirmation, counter-screen for hcDAF-12 agonist project, cell-based, luminescence, HEK293, H. contortus campaign; 3,400 tested, under 10 active; AID 743027, 2013; HEK293 Gal4-LXR tk-luc reporter, 24 h; normalized: DMSO 0%, positive control 100%; shares compounds with hcDAF-12 act; activation, % at 6.8 µM;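 active means mean percent activation of the reporter above a cutoff set as the average over tested compounds plus their standard deviation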
hcDAF12 ag – H. contortus DAF-12 receptor agonists, confirmation, cell-based, luminescence, HEK293, lit1-tk-luc, triplicate; shares compounds with hcDAF-12 act; HEK293 hcDAF-12 lit1-tk-luc reporter; % of Δ7-dafachronic acid response; activation, % at 6.8 µM; 3,400 compounds, 61% hits;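 active means mean activation across triplicate tests above the threshold derived from the earlier primary screen, cut at about 5.5% in these data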;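 further: 0% = DMSO only wells and 100% = 3 µM Δ7-dafachronic acid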
* marks the source's active call; other numbers are inactive results; nt = not tested or not shown. Compounds with a hit are over-represented: about 4.1% of the library has one in this group of screens.

SMILES	DAX1 inh-1	hcDAF-12 act	hgDAF-12 ag	ssDAF12 agonist	DAX1 inh-2	LXRb hcDAF ctr	hcDAF12 ag
C=CCN(C(=O)[C@@H](C)[C@@H](O)c1ccc(Cl)cc1)c1ccccc1	nt	-3	2	-1	-1	nt	nt
Cc1ccsc1C=Nc1ccc(O)cc1	1	nt	nt	nt	nt	nt	nt
Cc1ccsc1/C=N/N=C/c1sccc1C	2	11*	17*	1.6*	3	2	14*
O=C(Nc1ccc2[nH]ccc2c1)c1ccccc1	-2	9.2*	12*	1	3	2	9.5*
Cc1ccc(NC2=Nc3ccccc3CS2)cc1	-1	15*	19*	1.6*	3	2	14*
Oc1[nH]c2ccccc2c1/C=N/N1CCCCC1	0	14*	3	0	1	0	4
CCc1c(C(=O)C(C)O)c2n3c1CCC[C@@H]3CC2 (some centres undefined)	nt	0	3	0	nt	nt	nt
CC1CSc2ccccc2NC1=S (centres undefined)	-1	1	-1	-1	-1	nt	nt
C=C(C)CSc1nc2ncccc2[nH]1	1	-1	-2	-1	0	nt	nt
Cn1c(=O)c(/C=C/c2ccccc2)nc2ccccc21	3	13*	23*	2.4*	4.2*	1	16*
C/C=C/c1ccc([C@@H]2[C@H](CO)N(S(C)(=O)=O)[C@H]2CN(C)C(=O)CC)cc1	nt	-2	6	-1	0	nt	nt
O=C(Cc1ccccc1F)Nc1ccc(S(=O)(=O)N2CCCCC2)cc1	0	-1	0	-1	-1	nt	nt
Cn1nc(-c2ccc(Cl)cc2)c2cc(C(=O)NCCN3CCOCC3)sc21	7.5*	7.3*	5	0	1	0	5
O=c1[nH]c(-[n+]2ccc3ccccc3c2)c(/C=N/N=C(\[O-])c2ccccc2)s1	1	9.0*	8	1	2	0	1
Cc1ccc(C(=O)NC(=S)Nc2cc(-c3nc4ccccc4s3)ccc2C)cc1	3	7.2*	12*	1.4*	2	1	6.0*
CCOC(=O)c1sc(NC(C)=O)cc1C	-1	0	2	-1	0	nt	nt
COc1ccc(N=Cc2c(O)[nH]c3ccccc23)cc1	1	6.9*	13*	1.1*	4.2*	2	11*
O=C(NC(=S)Nc1ccccc1O)c1ccccc1Cl	0	7.7*	13*	1.5*	2	0	6.2*
COc1cccc(C(=O)Nc2nc3ccccc3[nH]2)c1	-4	7.4*	11*	0	3	2	8.0*
CCCCN(CC)CCNC(=O)c1cc2c(-c3ccc(Cl)cc3)nn(C)c2s1	2	10*	6	1.3*	2	0	11*
O=C(Nc1nc2ccccc2[nH]1)c1cccc(Br)c1	0	8.6*	12*	1	1	1	7.1*
C=C1CSc2nc(=O)c3c4c(sc3n21)CCCC4	-1	7.0*	2	-1	0	0	1
CCCN(CCC)CCNC(=O)c1cc2c(-c3ccc(Cl)cc3)nn(C)c2s1	1	11*	6	0	1	0	13*
CCCCC(=O)Nc1cccc(-c2cn3ccccc3n2)c1	1	2	8	-1	2	nt	nt
Cc1cc(Br)cn2c(Cc3ccccc3)c(C3CCCCC3)nc12	nt	2	2	-1	0	nt	nt
SMILES	DAX1 inh-1	hcDAF-12 act	hgDAF-12 ag	ssDAF12 agonist	DAX1 inh-2	LXRb hcDAF ctr	hcDAF12 ag
COc1ccccc1C(=O)N1CCN(C(=O)[C@@H](Cc2ccccc2)NC(=O)[C@H]2O[C@@H](n3cnc(C(N)=O)n3)[C@H](O)[C@@H]2O)CC1	nt	-1	-2	-1	0	nt	nt
O=C(Nc1nc2ccccc2[nH]1)Nc1ccccc1F	2	24*	22*	4.8*	3	2	20*
Cn1c(=O)c(/C=C/c2ccc(F)cc2)nc2ccccc21	1	10.0*	7	0	1	0	9.9*
CCC(=O)c1ccc(OCC(=O)O)cc1	2	1	-1	-2	0	nt	nt
COC(=O)c1ccccc1NC(=S)NC(=O)c1ccc(C)cc1	0	7.4*	10	0	1	0	4
COc1ccc(CCNC(=O)COC(=O)C23CC4CC(CC(C4)C2)C3)cc1	-2	6.8*	5	0	-2	0	1
COc1ccc(-c2ccc(N3C(c4ccsc4)=Cc4ccc(F)cc4C3c3c[nH]c4ccccc34)cc2)cc1 (centres undefined)	nt	8.5*	9	1.5*	-1	0	6.9*
COc1ccc(-c2cc(NC(=O)Cc3c(C)[nH]c4ccccc34)ccc2Nc2cccnc2)cc1F	nt	4	-1	0	1	nt	nt
COc1ccc(-c2nnc(SCC(=O)c3ccc(C)o3)o2)cc1	1	0	0	-1	0	nt	nt
CC(Cl)C(=O)N1CCC(C(=O)NC2CCCc3ccccc32)CC1 (centres undefined)	nt	1	-3	-1	0	nt	nt
CCN1CCN(C(=O)c2cc3c(-c4ccc(Cl)cc4)nn(C)c3s2)CC1	4.5*	7.6*	4	1.2*	1	0	6.6*
Cc1ccc(-c2cc3nc(C)cc(NCc4ccco4)n3n2)cc1	2	8.5*	9	2.4*	3	1	6.2*
COc1cc(C(=O)Nc2nc3ccccc3[nH]2)cc(OC)c1OC	-1	0	5	-2	1	nt	nt
CN(C)c1nc2ccccc2n(C)c1=O	0	-2	1	-1	0	nt	nt
COc1ccc(N=Cc2c(O)ccc3ccccc23)cc1	1	-1	0	0	0	nt	nt
N#CCC[C@@H]1CC[C@]2(CCCN(S(=O)(=O)C3CCCCC3)C2)O1	nt	0	1	-1	0	nt	nt
